From PubChem BioAssay AID449762 (Southern Research Specialized Biocontainment Screening …, 2010) come the findings set out here.

A word on the inhibition: it is the relative decrease from the control value, in per cent.

Each structure is given as a SMILES string. “And” between values parts separate entries of the source, which are not always exact repeats. Equal entries are not always repeated. About 1,900 (0.58%) of roughly 330,000 compounds were called active. Roughly 4% stayed inconclusive and do not appear here. Only a sample is shown. Entries with a potency or affinity are not part of this list. Unmarked numbers belong to inactive results. No stated cut-off is given here; in the data, inconclusive means inhibition above about 70% without an active follow-up result; inactive means below that.

The experiment in a line: M. tuberculosis growth inhibition, HTS (AID 449762).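 Further: bacterial growth assessed after seven days of incubation.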 To be noted: M. tuberculosis H37Rv growth inhibition, 7H9 media; at 25 µM; hits give high values.
As for `N#Cc1ccc(Cn2ccnc2C(=O)Nc2ccccc2)cc1`, the inhibition was 0.04%.

On to `CCN(CC)CCN1C(=O)C(=O)/C(=C(/O)c2ccc(S(=O)(=O)N3CCOCC3)cc2)C1c1ccc(C(C)C)cc1` (configuration not stated), for which the inhibition was 1.15%.

For the compound `CCNCc1nc2cc(OC)c(OC)cc2c(=O)[nH]1`, the inhibition was 2.16%.

Consider `CCOC(=O)c1sc2nc(C)nc(SC(C)C(=O)NC3CC3)c2c1C` (configuration not stated), for which the inhibition was 44%.

Consider `CCOC(=O)c1sc2nc(C)nc(SCC(=O)NC(C)CCc3ccccc3)c2c1C` (configuration not stated), for which the inhibition was -5.1%.

As to `O=C(c1ccc(F)cc1)C(CCCCCC(CN1CCOCC1)C(=O)c1ccc(F)cc1)CN1CCOCC1` (configuration not stated), the inhibition was 2%.

As for `COc1ncnc2c1oc1ccccc12`, the inhibition is 6.25%.

On to `c1cncc(-c2nc3c(ccc4ccccc43)[nH]2)c1`, for which the inhibition was -6.09%.

For `Nc1ccc(-c2nc3c(ccc4ccccc43)[nH]2)cc1`, the inhibition was 6.07%.

For the compound `O=C(Nc1ccc(S(=O)(=O)Nc2ccnn2-c2ccccc2)cc1)C(F)(F)F`, the inhibition was 56.7%.

In the case of `CC(=O)NC(CC(=O)Nc1nc(-c2ccc(N(C)S(C)(=O)=O)cc2)cs1)c1ccccc1` (configuration not stated), the inhibition is -3.7%.

For the compound `CC(C)Nc1nc(-c2ccccc2)nc(-n2ccnc2)n1`, the inhibition was 12.9%.

With `CCCCCNc1nc(-c2ccccc2)nc(-n2ccnc2)n1`, the inhibition is -1.97%.

Take `CCCOc1ccc(-c2nnn(CC(=O)c3ccc4c(c3)OCCO4)n2)cc1`: the inhibition was -6.75%.

As for `C=CCN1CC[C@]23c4c5ccc(O)c4O[C@H]2C(=O)CC[C@@]3(O)[C@H]1C5`, the inhibition is 29.2% and -16.4%.

Regarding `C=CCN1CC[C@]23c4c5ccc(O)c4OC2C(=O)CC[C@@]3(O)C1C5` (some centres not stated), the inhibition was -3.13%.

As to `O=C(Nc1ccc(OCC(F)(F)C(F)F)c(C(F)(F)F)c1)c1ccccc1`, the inhibition was 3.85%.

In the case of `COc1ccc(C(=O)Nc2ccc(OCC(F)(F)C(F)F)c(C(F)(F)F)c2)cc1OC`, the inhibition is -1.87%.

For the compound `COc1ccc(S(=O)(=O)N2CCOCC2)cc1NC(=O)CC1CCCC1`, the inhibition was -1.2%.

On to `O=C(NCc1ccc(F)cc1)Nc1cccc(Cl)c1`, for which the inhibition is -4.36%.

Take `CC(C)C(=O)Nc1ccc2c(c1)C(=O)N(CCC(=O)O)C2=O`: the inhibition is 3.16%.

With `O=C(NCc1ccc2c(c1)OCO2)C1CCCN1S(=O)(=O)c1ccc(Cl)cc1` (configuration not stated), the inhibition was -0.02%.

On to `CC(=O)Nc1cccc(NC(=S)Nc2cccc(Cl)c2Cl)c1`, for which the inhibition is 0.32%.

`COc1cc(/C=C2\N=C(C)OC2=O)cc(OC)c1OC`: the inhibition was 6.29%.

For the compound `COc1cc(/C=C2\SC(c3ccc(C)cc3)=NC2=O)cc(OC)c1OC`, the inhibition is -5.86%.

For the compound `Cc1cccc(/C=N\NC(=O)c2sccc2-n2cccc2)c1`, the inhibition was 0.5%.

Consider `COC(=O)C1=C(c2cccc(C#N)c2)C[C@@H]2CC[C@H]1N2C(=O)NCCc1ccccc1`, for which the inhibition is -2.69%.

For the compound `NNC(=O)c1sccc1OCc1ccc(Cl)cc1Cl`, the inhibition is 39.9%.

With `CNC(=S)NNC(=O)c1sccc1OCc1ccc(Cl)cc1Cl`, the inhibition was -1.67%.

With `CC(C)CC(CO)N1CCN(C(=O)c2ccc(Cl)c(Cl)c2)CCC1=O` (configuration not stated), the inhibition is -0.29%.

Consider `COc1ccc(NC(=O)c2nnn(CC(=O)Nc3ccccc3OC)c2N)c(OC)c1`, for which the inhibition is -1.76%.

For `O=C(N=Nc1c(O)n(Cc2ccccc2)c2ccccc12)c1ccc(O)cc1`, the inhibition is 8.8%.

As for `Cn1cnnc1SCc1ccc(C(=O)N=Nc2c(O)n(C)c3ccccc23)cc1`, the inhibition is -4.97%.

With `Cc1nc2ccccc2c(=O)n1NC(=O)C1CC1`, the inhibition was 4.78%.

As for `CCCCCCC1CCC(C(=O)Nn2c(C)nc3ccccc3c2=O)CC1` (configuration not stated), the inhibition is 12.2%.

Regarding `COc1ccc(NC(=O)C2CC(c3c(F)cccc3Cl)=NO2)cc1` (configuration not stated), the inhibition was 0.25%.

As to `COc1ccc(OCCOc2cccc(C=C3C(=O)NC(=O)NC3=O)c2)cc1`, the inhibition was 21.3%.

On to `O=C(COc1ccc(Cl)cc1)NCCNC(=O)c1cnccn1`, for which the inhibition is 5.05%.

Turning to `O=C(NCC(c1ccco1)N1CCc2ccccc21)C(=O)Nc1ccccc1F` (configuration not stated), the inhibition is 8.05%.

On to `CCC(C(=O)O)n1nnc(-c2ccc(-c3ccc(OC)cc3)cc2)n1` (configuration not stated), for which the inhibition was 4.02%.

As for `CCCCOc1ccc(-c2nnn(CC(=O)Nc3ncc(CC(=O)OCC)s3)n2)cc1`, the inhibition was 4.47%.

As to `CC1Cc2ccccc2N1C(=O)CN1CCC(C(N)=O)CC1` (configuration not stated), the inhibition was 0.29%.

With `O=C(NCc1ccccc1)c1ccc2c(=O)[nH]c3c(C(=O)NCC4CCCO4)sc(=S)n3c2c1` (configuration not stated), the inhibition is 9.46%.

With `Cc1ccc(CNC(=O)c2ccc3c(=O)[nH]c4c(C(=O)NCC5CCCO5)sc(=S)n4c3c2)cc1` (configuration not stated), the inhibition was 6.08%.

As for `COC(=O)c1ccc(NC(=S)N2CCN(Cc3ccccc3Cl)CC2)cc1`, the inhibition is 3.97%.

On to `COc1ccc(OC)c(NC(=O)CSc2nc(N3CCOCC3)nc(N3CCOCC3)n2)c1`, for which the inhibition is -13%.

For `COc1ccc(Nc2ncc3c(n2)CC(c2ccc(OC)cc2)CC3=O)cc1` (configuration not stated), the inhibition was 5.93%.

Regarding `COc1ccc(Nc2ncc3c(n2)CC(c2ccc(C)cc2)CC3=O)cc1` (configuration not stated), the inhibition is 11%.

For `CC(=O)c1c(COC(=O)c2cccc(C)c2)nc2ccccc2[n+]1[O-]`, the inhibition was -1.11%.

Regarding `CC(=O)c1c(N2CCCCC2)nc(=S)n(-c2ccccc2)c1C`, the inhibition was -9.27%.

Take `CN1CCC(N(C)C(=O)c2ccc(Cl)c(S(=O)(=O)Nc3cc(Cl)ccc3Cl)c2)CC1`: the inhibition is -3.22%.

For the compound `O=C(CCCN1C(=O)c2cccnc2C1=O)N1CC(=O)N(CCc2ccccc2)C(=O)C1`, the inhibition is 2.7%.

With `CC1CCN(CCNC(=O)C2CCN(S(=O)(=O)c3cccc4nsnc34)CC2)CC1`, the inhibition is -5.73%.

As for `CO/N=C(\Cn1ncc(N2CCOCC2)c(Br)c1=O)c1ccc(Cl)cc1`, the inhibition was -12.1%.

Consider `O=C(Cn1ncc(N2CCCC2)c(Cl)c1=O)c1ccc(Cl)cc1`, for which the inhibition was -5.18%.

On to `O=C(NCCC(=O)N1CCC2(CC1)NCCc1[nH]cnc12)c1cccc(C(F)(F)F)c1`, for which the inhibition is -1.8%.

For the compound `CS(=O)(=O)Nc1ccc(C2=NN(C(=O)c3ccco3)C(c3ccccc3)C2)cc1` (configuration not stated), the inhibition was 2.8%.
